Hit rate of the full screen: of about 340,000 compounds, about 12,000 (3.5%) were called active. Entries that show only a call come without a potency. About 18% were inconclusive and are not listed. The call rests on the fitted dose curve; in most records, active means well fitted inhibition curve with a large enough effect; inconclusive means small, poorly fitted or top-dose-only effect, or another doubt; inactive means no such curve, though single readings can be large or run the other way. The full list was thinned out, with actives kept by preference.
Test: qHTS Assay for Inhibitors of Hepatitis C Virus (HCV)
Details: Huh7.5.1 HCVcc-Cre infection, luciferase reporter, 44 h; series mostly up to 41.8 µM
Method in brief: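 Luciferase read-out (15 sec integration) after a 15 min room-temperature substrate step quantifies HCVcc-Cre infection. Cells, 1,000 per well, had compound added 4 h post-plating, then virus at ~0.5 moi, and were cultured 44 h.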
Potency means the concentration at half of the fitted maximal effect.

SMILES | Potency
Cc1noc(C)c1S(=O)(=O)N(C)C[C@H]1Oc2ccc(NC(=O)C3CC3)cc2C(=O)N([C@H](C)CO)C[C@@H]1C | inactive
CCN(CC)S(=O)(=O)c1ccc(N2CCOCC2)c(NC(=O)c2ccc(=O)n(C)n2)c1 | inactive
COc1cc(F)c(C2=CC(=O)CC(C)(C)C2)cc1F | inactive
O=C(c1ccc2c(c1)C(=O)N(c1ccc(Cl)cc1)C2=O)N1CCN(c2ccccn2)CC1 | inactive
COc1ccccc1NC(=O)CSc1nnc(Cn2nnc(-c3ccccc3)n2)n1-c1ccccc1 | 31.6 µM (active)
Cc1c(Cl)c([N+](=O)[O-])nn1Cc1ccc(C(=O)N/N=C\c2cc(Cl)ccc2O)o1 | 12.6 µM (active)
O=c1c2ccccc2nc2n1C(CSCc1ccccc1)CS2 (stereo unspecified) | 14.1 µM (active)
Cc1cc(C)c[n+](-c2nc3ccccc3nc2[N-]S(=O)(=O)c2cccs2)c1 | inactive
COc1ccccc1NC(=O)COC(=O)COc1ccccc1F | inactive
COc1ccc(/C=C2\SC(=S)N(CCCC(=O)NC3CCCC3)C2=O)cc1OC | inactive
CC(C)(C)C(=O)OCc1nc(-c2ccc(O)c(O)c2)cs1 | inactive
CN(C)C1=NC[C@H](Cc2ccccc2)N1CCc1ccc(F)cc1 | inactive
Cc1n[nH]c(=O)c2c(NC(=O)CSc3cc(Cl)ccc3Cl)oc(C)c12 | inactive
Cc1ccc(-c2csc(C(C#N)=C(O)CN3CCN(C(=O)c4ccco4)CC3)n2)cc1 | inactive
CCOc1ccc(C(=O)CCC(=O)Nc2ccncc2)cc1 | inactive
CCNc1nc(-c2cc3ccccc3o2)cs1 | inactive
CCCCN(C(=O)c1cccc(N2C(=O)c3ccccc3C2=O)c1)c1c(N)n(CCCC)c(=O)[nH]c1=O | inactive
O=S(=O)(NCCCc1ccccc1)c1ccc(Br)cc1 | inactive
COc1ccc(C)cc1NC(=O)NCc1ccccn1 | inactive
O=C1/C(=C/c2ccc(F)cc2)SC(=S)N1CCCC(=O)N1CCCCC1CCO (stereo unspecified) | 11.2 µM (active)
COc1cc(C(=O)CCc2ccc3c(c2)OCO3)cc(OC)c1OC | 14.1 µM (active)
Cc1nn(-c2ccccc2)c(C)c1C(=O)OCC(=O)NC(=O)NC1CCCCC1 | inactive
COc1ccc(-c2nc(CS(=O)(=O)CC(=O)NCc3cccc(Br)c3)c(C)o2)cc1 | inactive
COc1ccc(OC)c(S(=O)(=O)Nc2ccccc2F)c1 | inactive
CC(C)N(C(=O)CSc1nnc(NC2CC2)s1)c1ccccc1 | inactive
CN(CC(=O)Nc1ccc(C(N)=O)cc1)S(=O)(=O)c1ccc2c(c1)OCCO2 | inactive

SMILES | Potency
CCCCOc1ccc(CON(C(C)=O)C(C)=O)cc1Cl | inactive
CCOC(=O)CNC(=O)CSc1nnc(COc2ccc(Cl)cc2)n1CC | inactive
Cc1ccc(OCC(=O)Oc2ccccc2[N+](=O)[O-])cc1 | inactive
COc1cc(S(=O)(=O)N2CCN(C(=O)C3CC3)CC2)ccc1NC(C)=O | inactive
CCOC(=O)c1c(NC(=O)CSc2cn(CC)c3ccccc23)sc2c1CCC2 | inactive
CCC1(C)Cc2c(sc3nnn(CC(=O)Nc4ccc(Cl)cc4)c(=O)c23)CO1 (stereo unspecified) | 11.2 µM (active)
CN(C(=O)CSc1nnc(C2CC2)n1C)C1CCCc2ccccc21 (stereo unspecified) | inactive
C=C(C)CNC(=O)c1ccc(OC2CCN(C(=O)COC)CC2)cc1 | inactive
CC1CCCCC12NC(=O)N(CC(=O)N1CCN(c3ccccc3)CC1)C2=O (stereo unspecified) | inactive
CC1(C)CC[C@@]2(C(=O)O)C(C1)C1=CCC3[C@@]4(C)CC[C@H](O)C(C)(C)C4CC[C@@]3(C)[C@]1(C)C[C@H]2O (stereo partly specified) | inactive
Cc1noc(C)c1C(=O)N1CCOCC1 | inactive
CCOc1ccc(C(=O)NC2CCN(C(=O)Nc3ccccc3OC)CC2)cc1 | inactive
Cc1ccc(-c2csc(NC(=O)C3=COCCO3)n2)cc1C | 7.94 µM (active)
O=C1c2ccccc2C2=Nc3ccccc3SC(c3ccccc3F)C12 (stereo unspecified) | 5.01 µM (active)
O=C(COC(=O)COc1ccccc1F)Nc1cccc(S(=O)(=O)N2CCCCC2)c1 | inactive
S=c1[nH]nc(NCCc2ccccc2)s1 | inactive
COc1ccc(-c2cc(C(F)(F)F)nc(SCCC(=O)NCc3ccco3)n2)cc1 | inactive
CCCCC(C(=O)OCC(=O)c1ccc(OC)cc1)N1C(=O)c2ccccc2C1=O (stereo unspecified) | inactive
Cc1cccc(CC2(O)C(=O)Nc3ccccc32)n1 (stereo unspecified) | inactive
Cc1ccc(S(=O)(=O)NC2CCCCCC2)cc1 | inactive
Cc1cc(C)cc(OCC(=O)OCC(=O)NC2CCCC2)c1 | inactive
Cc1noc(C)c1NC(=O)Nc1ccc2c(c1)C(=O)N([C@H](C)CO)C[C@H](C)[C@@H](CN(C)C(=O)Nc1ccccc1)O2 | inactive
O=C(O)c1ccc(Cn2c(=S)[nH]c3cc(Cl)ccc3c2=O)cc1 | inactive
COc1cccc(C(=O)NNC(=O)c2cccc(F)c2)c1 | inactive
CC(O)C(NS(=O)(=O)c1ccc(Cl)cc1)C(=O)OCc1cc([N+](=O)[O-])cc2c1OCOC2 (stereo unspecified) | 10 µM (active)
COC(=O)c1ccc(/C=C/c2c(-c3ccc(OC)cc3)sc3ccccc23)cc1 | inactive

SMILES | Potency
O=C1C=C(NS(=O)(=O)c2ccccc2)C(=O)c2ccccc21 | inactive
CCNC(=O)N1c2ccccc2Sc2ccccc21 | inactive
COc1ccc(OCCCC(=O)OC(C)C(=O)Nc2ccccc2[N+](=O)[O-])cc1 (stereo unspecified) | inactive
O=C(CCc1nc2sc3c(c2c(=O)[nH]1)CCCC3)NCC(=O)Nc1ccccc1Br | inactive
CCCCN1CC(COCc2ccccc2)OCCS1(=O)=O (stereo unspecified) | inactive
CN(c1cccc(NC(=O)Nc2ccc(Cl)cc2)c1)S(C)(=O)=O | 10 µM (active)
O=C(N/N=C/c1ccc2c(c1)OCO2)c1ccc(Cn2cc([N+](=O)[O-])cn2)o1 | inactive
CCN1CCN(c2nc(Nc3cc(OC)ccc3OC)nc(Nc3cc(OC)ccc3OC)n2)CC1 | inactive
COc1ccc(-c2csc(Nc3ccc(O)cc3)n2)cc1 | 12.6 µM (active)
Cc1noc(C)c1S(=O)(=O)N(C)C[C@H]1Oc2ccc(NC(=O)C3CCCCC3)cc2C(=O)N([C@H](C)CO)C[C@@H]1C | inactive
O=C(NN1CCOCC1)c1cccc(F)c1 | inactive
O=C(COC(=O)c1cccnc1Cl)NC(=O)NC1CCCCC1 | inactive
Cc1c(CN2CC[C@@H](N3CCN(c4ccccn4)CC3)[C@H](O)C2)[nH]c2ccc(F)cc12 | inactive
O=C(NN=Cc1ccccc1O)NN=Cc1ccccc1O | 5.01 µM (active)
COC(=O)CCc1sc(Nc2ccc(Br)cc2)nc1-c1ccc(OC)cc1 | inactive
COc1cccc(NC(=O)c2nn(C34CC5CC(CC(C5)C3)C4)cc2[N+](=O)[O-])c1 | 31.6 µM (active)
Cc1cccc(NC(=O)c2ccccc2NC(=O)C(C)(C)C)n1 | inactive
CCCCN1C(=O)C(=O)N(CC(=O)Nc2cccc(C(C)=O)c2)C1=O | inactive
CC[C@]12c3[nH]c4ccc(Cl)cc4c3CCN1C(=O)[C@@H](CC(=O)NCCN1CCOCC1)C[C@@H]2C(=O)N1CCN(C(=O)C2CC2)CC1 | inactive
Cc1occc1-c1nnc(SCC(=O)NC2CCCCC2)o1 | inactive
CCOC(=O)CCCCCC(=O)Nc1ccc2c(c1)CC(=O)N([C@@H](C)CO)C[C@H](C)[C@@H](CN(C)Cc1ccccc1)O2 | inactive
CCOC(=O)N(Cc1ccccc1)C1CC1 | inactive
O=C1c2ccccc2S(=O)(=O)c2cc(N3CCN(c4ccccn4)CC3)ccc21 | inactive
O=C(CSc1nc2[nH]ncc2c(=O)n1-c1ccccc1)N1CCCc2ccccc21 | inactive
O=C(Nc1ccccc1)Nc1ccc(C(F)(F)F)cn1 | inactive
CC1C(C)N(C(=O)CCl)c2ccccc2N1C(=O)CCl (stereo unspecified) | 4.47 µM (active)

SMILES | Potency
CC(=O)Nc1ccc(Nc2c3ccccc3nc3ccccc23)cc1 | 7.08 µM (active)
O=C(COC(=O)CCOc1ccccc1)Nc1cc(S(=O)(=O)N2CCCCC2)ccc1Cl | inactive
Cc1ccc(C(=O)CCC(=O)N(C)CC(=O)Nc2c(Cl)cccc2Cl)cc1 | inactive
Cc1ccc(NC(=O)C2CCCN2C(=O)OCc2ccccc2)cc1C (stereo unspecified) | inactive
COc1cccc(NC(=O)c2ccc(S(=O)(=O)N(C)C)cc2)c1 | inactive
CCN(CC(=O)Nc1ccccc1C(F)(F)F)C(=O)CSCc1c(C)noc1C | inactive
O=C(OCCN1C(=O)c2ccccc2C1=O)[C@@H]1CC(O)CN1S(=O)(=O)c1ccccc1[N+](=O)[O-] (stereo partly specified) | inactive
Nc1ccc2nn(-c3ccc(Cl)cc3)nc2c1 | inactive
O=C(CNC(=O)c1ccccc1Br)NCCSc1ccc(Br)cc1 | inactive
O=C(CSc1ncnc2sccc12)NC1CCS(=O)(=O)C1 (stereo unspecified) | inactive
CNS(=O)(=O)c1ccc(C(=O)NCC(=O)NCCc2ccc3c(c2)OCCO3)cc1 | inactive
CCOC(=O)c1ccc(NC(=O)Cn2cnc3cc(C)c(C)cc32)cc1 | 3.55 µM (active)
CCOc1ccc2ccccc2c1/C=N/NC(=O)c1c(C)cc(C)[nH]c1=O | inactive
Cc1ccc(Cc2cnc(NC(=O)/C(C#N)=C/c3ccc(-c4cccc([N+](=O)[O-])c4)o3)s2)cc1 | inactive
Cn1c(=O)cc(SCC(=O)N2CCN(C(=O)c3ccco3)CC2)c2ccccc21 | inactive
O=C(O)CCc1cccnc1 | 0.891 µM (active)
CCc1cccc(NC(=O)COC(=O)c2cc(=O)c3ccccc3o2)c1 | inactive
O=C(N/N=C/c1ccc(O)c2ccccc12)c1cccnc1 | inactive
COc1ccc(S(=O)(=O)N2CCN(C(=S)NCC3CCCO3)CC2)cc1OC (stereo unspecified) | inactive
CCc1noc(C)c1C(=O)N1CCCC(N2CCN(c3ccc(F)cc3)CC2)C1 (stereo unspecified) | inactive
COc1ccc(CNC(=O)C[C@H]2C[C@H](C(=O)N3CCOCC3)[C@@]3(C)c4[nH]c5cc(CCC(=O)N(C)C)ccc5c4CCN3C2=O)cc1OC | inactive
Cc1ccc(OCCC(=O)Nc2ccc(S(=O)(=O)Nc3nccs3)cc2)cc1 | inactive
COc1cccc(-c2nc(CS(=O)CC(=O)NCc3ccc(F)cc3)c(C)o2)c1 (stereo unspecified) | inactive

From PubChem BioAssay AID651820 (National Center for Advancing Translational Sciences (NCATS), 2012)
